Sampled rows, rich in hits. Any-hit rate of the full collection: about 2%.
p53 PUMA act: restores mutant p53 pathway signaling in SW480 cells | 1.5% of 28,000 active | activation, % at 9.98 µM | AID 624151 | SW480 PUMA-promoter luciferase, p53 mutant reactivation; in the data active means activation above about 52%; inconclusive means no clear call, values can overlap the other calls
ID4 binder: binders of human ID4 protein; P47928; small molecule microarray, Flag-ID4 binding, fluorescence F/B; calls only; 1.2% of 31,000 active; AID 624137; call rule not given here;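 further: a binder raises fluorescence above local background on the spot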
STK33 inh: blocks human STK33 kinase activity. Q9BYT3. ADP-Glo luminescence, MBP substrate. inhibition, % at 12.5 µM. 0.44% of 27,000 active; in the data active means inhibition above about 20%; inconclusive means no clear call, values can overlap the other calls
Target sequence (Q9BYT3 whole entry, looked up): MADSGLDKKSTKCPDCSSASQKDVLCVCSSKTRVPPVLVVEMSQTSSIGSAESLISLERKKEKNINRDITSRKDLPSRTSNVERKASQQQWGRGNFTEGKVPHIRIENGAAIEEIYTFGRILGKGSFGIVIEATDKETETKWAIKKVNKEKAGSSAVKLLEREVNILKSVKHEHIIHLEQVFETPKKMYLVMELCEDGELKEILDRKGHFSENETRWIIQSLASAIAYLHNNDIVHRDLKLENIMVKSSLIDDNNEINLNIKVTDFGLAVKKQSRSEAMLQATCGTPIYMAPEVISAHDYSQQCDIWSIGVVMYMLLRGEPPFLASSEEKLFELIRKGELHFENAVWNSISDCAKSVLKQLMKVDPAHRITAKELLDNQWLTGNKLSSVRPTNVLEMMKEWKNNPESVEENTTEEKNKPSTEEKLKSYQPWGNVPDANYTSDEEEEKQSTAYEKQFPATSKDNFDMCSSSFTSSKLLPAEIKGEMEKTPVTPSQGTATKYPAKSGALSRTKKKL
Numbers without * were called inactive; i = inactive; ? = inconclusive; nt = no result shown; + = active, no number.

SMILES	p53 PUMA act	ID4 binder	STK33 inh
Cc1cc(=O)oc2cc(OCC(=O)Nc3sc4c(c3C#N)CCC4)ccc12	18	i	-4
COc1ccc(-c2coc3cc(OC(C)=O)cc(OC(C)=O)c3c2=O)cc1	130*	nt	nt
C[C@H]1CN([C@@H](C)CO)S(=O)(=O)c2ccc(-c3ccc(C#N)cc3)cc2O[C@H]1CN(C)C(=O)Nc1cc(F)ccc1F	-24	+	nt
Cc1ccc2oc(-c3ccc(C)c(NC(=O)COc4ccc(Br)cc4)c3)nc2c1	65*	i	3
CCCCn1c(SCC(N)=O)nc2c1c(=O)n(C)c(=O)n2C	-6	i	3
O=C(O)/C=C/CCCCCCCC(=O)O	nt	i	-1
CC1(C)CC(=O)C2=C(C1)NC1=C(C(=O)c3ccccc31)C2c1ccc(OC(=O)CN2C(=O)C3CCCCC3C2=O)cc1 (configuration not stated)	-8	i	-1
Cc1cc2nc(-c3ccc(C)c(NC(=O)COc4ccc([N+](=O)[O-])cc4)c3)oc2cc1C	66*	i	3
COc1ccc(NC(=O)NCCc2ccccc2OC)c(OC)c1	7	i	2
COC(=O)CCCCCCC(=O)Nc1ccc(C2OC(CN(C)Cc3ccccc3)CC(c3ccccc3)O2)cc1 (configuration not stated)	nt	i	nt
CCc1ccc(CCC(=O)Nc2ccc(C)c(C)c2)o1	71*	i	5
Cn1c(=O)c2c(nc(N3CCOCC3)n2CCCN)n(C)c1=O	2	+	-1
COc1cc(CNC2CCCC2)cc(I)c1OCC(N)=O	10	i	4
COC(=O)c1c(C)cc2c(c(C)c1=O)OC1(C2)C(C)CCC2C(C)(C)OC(=O)C=CC21C (configuration not stated)	nt	i	-1
CN(C)CCCCNC(=O)[C@@H]1C[C@@H]2C(=O)N[C@@H](CCCCN(C)C)C(=O)N2[C@@H]1c1ccc(O)cc1	nt	nt	1
CC(CC(O)C1OC1(C)C)[C@@H]1CCC2(C)C3=CCC4C(C)(C)C(=O)CCC4(C)C3CC[C@@]12C (some centres not stated)	nt	nt	3
Cc1cccc(NC(=O)c2ccccc2OCC(=O)Nc2cccc([N+](=O)[O-])c2)c1C	-4	i	3
Cc1cc(Cl)ccc1OCC(=O)Nc1cccc(NC(=O)c2ccccc2C)c1	57*	i	2
C[C@H](CO)N1C[C@H](C)[C@@H](CN(C)C(=O)Nc2cccc3ccccc23)Oc2ccc(NC(=O)CCCN(C)C)cc2C1=O	6	+	nt
Cc1ccc(Nc2nc(N)nc(COc3cccc4cccnc34)n2)cc1	19	i	9
CN1Cc2cc3c(cc2CCC(=O)c2cc4c(cc2C1)OCO4)OCO3	5	nt	2
CCOc1ccc(NC(=O)CSc2nnc(-c3ccc(Cl)c(Cl)c3)n2C)cc1	-1	i	2
C[C@H]1CN([C@@H](C)CO)C(=O)c2cc(NS(=O)(=O)c3cn(C)cn3)ccc2O[C@@H]1CN(C)Cc1ccccc1	4	+	nt
C[C@H](CO)N1C[C@H](C)[C@H](CN(C)C(=O)NC2CCCCC2)Oc2ncc(-c3ccc(F)cc3)cc2C1=O	nt	nt	-7
COC(=O)c1ccccc1NC(=O)CN1C(=O)c2cccc3cccc1c23	-3	i	-1
SMILES	p53 PUMA act	ID4 binder	STK33 inh
CCC(=O)N(C)C[C@@H]1Oc2cc(-c3cccc(OC)c3)ccc2S(=O)(=O)N([C@@H](C)CO)C[C@@H]1C	4	+	nt
C[C@@H]1CCCCO[C@H](CN(C)C(=O)c2ccccc2)[C@@H](C)CN([C@@H](C)CO)C(=O)c2cc(NS(C)(=O)=O)ccc2O1	-9	i	nt
C[C@@H]1CN([C@@H](C)CO)C(=O)c2cc(NC(=O)CCCN(C)C)ccc2O[C@@H]1CN(C)Cc1ccc(C(=O)O)cc1	-2	+	nt
Cc1ccc(NC(=O)C(=O)NCc2ccccn2)cc1C	94*	i	1
CN1CCN(C(=O)CN(c2cccc(Cl)c2)S(=O)(=O)c2ccc(Cl)cc2)CC1	-4	i	-4
CCCCC/C=C\C/C=C\CCCCCCCC(=O)O	nt	nt	0
CCOC(=O)CSc1ncnc2c1sc1nc3c(cc12)COC(C)(C)C3	-17	i	0
CC[C@H](CO)Nc1nc(NCc2ccccc2)c2ncn(C(C)C)c2n1	119*	i	17
CCOC(=O)CSc1nncc(=O)[nH]1	nt	nt	-2
O=C(O)CCCC(=O)Nc1ccc(Cl)c(Cl)c1	-11	i	-3
